Only some compounds are listed: those with a hit (about 3% of all), similar ones and a draw of the others.
A549 viability = counter-screen for Nrf2 inhibitors: cytotoxicity in A549 cells. A549 ARE-Fluc cells, CellTiter-Fluor viability, 18-24 h. Potency, µM (top dose mostly 46 µM), usual class: inhibitors. hit rate 0.16% among 390,000. AID 504648
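A549 ARE-Fluc cells in 5% FBS OPTI-MEM, 5000 cells/well, rested 2 h then exposed to compounds in concentration-response for 18-24 h at 37 °C. Viability by CellTiter-Fluor fluorescence (Ex 405/Em 525) after 30 min; luciferase luminescence (BugLite, 15 min, RT) read afterwards.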
TrxR1 substrate = substrates of rat thioredoxin reductase 1 | AID 588456 | Potency, µM (top dose mostly 114 µM) | purified TrxR1 substrate turnover, NADPH consumption readout | hit rate 0.01% among 390,000; also: nearly all actives have a fitted effect of over 50% in size
Target sequence (O89049 whole entry, looked up): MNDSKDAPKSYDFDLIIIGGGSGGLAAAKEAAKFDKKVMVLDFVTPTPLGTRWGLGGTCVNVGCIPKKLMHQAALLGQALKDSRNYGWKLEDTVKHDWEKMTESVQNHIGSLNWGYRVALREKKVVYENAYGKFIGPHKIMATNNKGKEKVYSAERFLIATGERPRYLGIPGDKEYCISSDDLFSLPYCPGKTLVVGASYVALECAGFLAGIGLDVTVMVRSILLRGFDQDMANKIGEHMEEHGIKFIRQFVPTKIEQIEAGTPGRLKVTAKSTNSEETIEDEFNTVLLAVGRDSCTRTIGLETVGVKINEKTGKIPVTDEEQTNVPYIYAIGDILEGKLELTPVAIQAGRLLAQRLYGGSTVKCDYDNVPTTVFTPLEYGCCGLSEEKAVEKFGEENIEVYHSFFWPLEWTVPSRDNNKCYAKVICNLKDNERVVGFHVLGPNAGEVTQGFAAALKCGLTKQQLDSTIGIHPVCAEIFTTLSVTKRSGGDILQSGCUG
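Rat TrxR1, dispensed at 90 nM, was prereduced with 400 uM NADPH (final) for 5 min at ~22 deg C, then incubated with compound 15 min before 400 uM selenite. A first-read NADPH fluorescence drop versus no-compound background flagged substrates.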
Nrf2 block = Nrf2 pathway inhibition | hit rate 2.1% among 360,000 | Potency, µM (top dose mostly 46 µM), most hits filed as inhibitors | A549 ARE-Fluc reporter, luciferase luminescence, 18-24 h; also: nearly all actives have a fitted effect of over 60% in size
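A549 ARE_Fluc cells (5000/well, 5% FBS OPTI-MEM) pre-incubated 2 h, then treated with compounds 18-24 h at 37C/5% CO2 in concentration-response. CellTiter-Fluor viability read first; BugLite luciferase luminescence after 15 min at room temperature gives Nrf2 activity.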
TrxR1 inh = blocks rat thioredoxin reductase 1. recombinant rTrxR1, NADPH fluorescence consumption, selenite substrate. Potency, µM (doses to about 114 µM), usual class: inhibitors. hit rate 1% among 390,000. AID 588453. O89049; also: nearly all actives have a fitted effect of over 65% in size
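Rat TrxR1 (90 nM in the dispensed reagent) was pre-reduced with 400 uM NADPH for 5 min at room temperature, then incubated with compound for 15 min. After 400 uM selenite was added, NADPH fluorescence (Ex 340/Em 450 nm) was followed for 8 min.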
GALK inhibitor = inhibitors of human galactokinase. Purified GALK, Kinase-Glo residual ATP luminescence. Potency, µM (series often up to 57.5 µM), hits mostly inhibitors. P51570. hit rate 0.007% among 270,000
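Kinase-Glo Plus luminescence measured ATP left after a 1 h room-temperature reaction. The reaction used 5 nM GALK, 100 uM galactose and 35 uM ATP at pH 8.0 (20 mM HEPES, 5 mM MgCl2, 60 mM NaCl, 1 mM DTT, 0.01% BSA).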
Nrf2 ARE act = activators of Nrf2 (ARE) signaling; AREc32 ARE-luciferase reporter (MCF7-derived line), luminescence, 24 h; Potency, µM (top dose mostly 46.1 µM), hits mostly activators; hit rate 0.31% among 410,000; also: nearly all actives have a fitted effect of over 65% in size
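Luminescent ARE reporter assay in AREc32_Fluc cells: overnight plating at 37 deg C, 24 hr compound incubation, Steady-Glo added, 30 min RT before reading.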
A number is an active result; . = inactive; ? = inconclusive; / = not tested or not shown; ! = repeats disagree; [ ] = another dose, or the depositor's remark. Calls follow the shape of the dose curve; as a rule, active = well fitted curve in the direction sought with a large enough effect; inconclusive = small, poorly fitted or top-dose-only effect, or another doubt; inactive = no such curve, though single readings can be large; an effect the other way counts as inactive or inconclusive.

SMILES | A549 viability | TrxR1 substrate | Nrf2 block | TrxR1 inh | GALK inhibitor | Nrf2 ARE act
COc1ccc(-c2cc(C3CCN(c4ccc(C(C)=O)cc4[N+](=O)[O-])CC3)[nH]n2)cc1 | ? | . | 16.4µM | . | . | .
Cn1cc(S(=O)(=O)N2CCc3ccccc32)cc1C(=O)Nc1ccc(Cl)cc1 | . | . | 8.2µM | . | / | .
CCOc1ccccc1NC(=O)CN1CCC(NC(=O)c2ccccc2C)CC1 | . | . | . | . | . | .
O=S(=O)(NCC(c1ccco1)N1CCOCC1)c1ccc(F)cc1 (centres undefined) | ? | . | / | . | / | .
Cc1ccccc1-n1c(SCC(=O)Nc2ccc(Cl)cc2F)nnc1-c1cc2occc2n1C | . | . | . | . | / | .
N=c1c2c(ccn1CCc1ccccc1)Oc1ccc3ccccc3c1C2c1ccccc1 (centres undefined) | 3.7µM | / | 3.7µM | / | / | /
Cc1ccc(S(=O)(=O)N(C)c2ccc(C(=O)Nc3cccc(C)n3)cc2)cc1 | . | . | ? | . | . | .
COC(=O)c1ccc(NC(=O)c2ccccc2OCC(=O)Nc2ccc(Br)cc2)cc1 | / | . | / | . | / | /
O=[N+]([O-])c1ccc(Nc2nc(NCCN3CCOCC3)nc(Nc3ccc(Cl)cc3)n2)cc1 | / | . | / | . | / | /
COc1ccc(-c2cc(C(=O)OCC(=O)NC3CC3)c3ccccc3n2)cc1 | . | . | . | . | / | .
CCCOc1ccc(C(=O)Nc2ccc(S(=O)(=O)NC3=NCCCCC3)cc2)cc1 | . | . | 18.4µM | . | / | .
COc1cccc(CNc2nc(Cl)nc3nc[nH]c23)c1 | . | . | ? | . | / | /
CC(C)(C)OC(=O)N1CCC(c2c(C(=O)NCc3ccco3)cnn2-c2ccc(F)cc2F)CC1 | . | . | ? | . | / | .
CCOc1cc(/C=C2\N=C(C)OC2=O)cc(Br)c1OCC(=O)OC | . | . | . | ? | . | .
Cc1ccc(C)c(Cn2c(-c3cccs3)nc3ccccc32)c1 | ? | . | 23.1µM | . | / | .
COc1ccc(C2Nc3ccccc3C(=O)N2Cc2ccco2)cc1COc1c(C)cccc1C (centres undefined) | ? | . | ? | 20µM | / | /
Cc1ccc2[nH]c3c(NCc4ccccc4)ncnc3c2c1 | 18.4µM | . | 5.17µM | . | . | .
CCN1/C(=C/c2ccc3cc(C)ccc3[n+]2CC)Sc2ccc3sccc3c21 | ? | . | 6.5µM | . | / | .
Cn1ccc2cc(S(=O)(=O)N3CCN(C(=O)Nc4ccc(F)cc4F)CC3)ccc21 | . | . | / | . | / | .
C(=C\c1ccccn1)/c1ccccn1 | . | . | . | . | . | .
CC(C)(C)OC(=O)Nc1ncnc2c1C(c1ccccc1)c1c(ccc3ccccc13)O2 (centres undefined) | . | / | . | / | / | /
O=c1c2c3nc4ccccc4nc3n(/N=C/c3ccco3)c2ncn1CCC1=CCCCC1 | . | . | . | . | . | .
Cc1cccc(C(=O)N(CCc2ccccc2)Cc2ccccc2)c1[N+](=O)[O-] | ? | . | 20.6µM | . | . | .
O=C(CSc1ccc(-c2cccs2)nn1)Nc1ccccc1 | . | . | 18.4µM | . | . | .
Cc1cccc(NC(=O)COC(=O)c2nn(C)c(=O)c3ccccc23)c1C | . | . | . | . | / | .
SMILES | A549 viability | TrxR1 substrate | Nrf2 block | TrxR1 inh | GALK inhibitor | Nrf2 ARE act
NC(=S)n1[nH]c(-c2ccc([N+](=O)[O-])cc2)c(N=Nc2ccccc2[N+](=O)[O-])c1=O | . | . | . | . | . | .
O=C1C2C3C=CC(O3)C2C(=O)N1CC(O)c1ccccc1 (centres undefined) | . | . | . | 50.1µM | . | .
N#CC(C#N)=C1C=CC=CN1/C(=C\c1ccco1)C(=O)c1ccc(Cl)cc1 | ? | . | . | 0.5µM | . | ?
CCn1c(=S)[nH]c2ccccc21 | . | . | . | 89µM | . | .
COc1ccc(Cl)cc1S(=O)(=O)NCCCn1ccnc1 | . | . | . | . | . | .
O=C1OC(c2cccs2)=N/C1=C\c1ccc(-c2ccccc2Cl)o1 | . | . | . | ? | . | .
O=C(Nc1ccccc1N1CCOCC1)c1ccccc1NS(=O)(=O)c1ccc(F)cc1 | . | . | . | . | . | .
CCn1c(C)cc(C(=O)COC(=O)c2ccccc2[N+](=O)[O-])c1C | . | . | 0.73µM | . | / | .
CCN1C(=O)/C(=C\C(=O)c2cccs2)c2cc(Br)ccc21 | . | . | . | 17.8µM | . | .
O=C(COC(=O)/C=C/c1ccco1)Nc1ccc(F)cc1Cl | . | . | . | . | . | 3.16µM
Cc1cc2nc(-c3ccc(SCC(=O)N4CCN(C(=O)c5ccco5)CC4)nc3)[nH]c2cc1C | . | . | . | 12.6µM | . | .
O=C(CSc1nnc(-c2cc3ccccc3cc2O)n1Cc1ccco1)c1ccc(F)cc1 | / | . | 23.1µM | . | . | .
Cc1ccc(/C=C/C(=O)c2ccccc(=O)c2O)c(C)c1 | ? | . | 20.6µM | . | / | .
O=C(CCN1CCCCC1)c1ccc2c(c1)OCCO2 | . | . | . | 0.316µM | . | 17.8µM
CCN(c1ccccc1)S(=O)(=O)c1cccc(C(=O)Nc2ccc(C)cn2)c1 | . | . | ? | . | . | .
CC(=O)Nc1ccccc1NS(=O)(=O)c1ccccc1NO | . | . | ? | . | / | /
COc1ccc(C=O)cc1COc1ccc(NC(C)=O)cc1 | . | / | . | / | / | /
Cc1ccc(C(=O)CC(=O)COc2ccc(Cl)cc2)cc1 | . | . | . | . | . | .
O=C1CC(c2cccc(Cl)c2)c2cc3c(cc2N1)CCC3 (centres undefined) | . | . | . | . | . | .
O=C(Cn1c(NCCO)nc2ccccc21)Nc1cccc(S(=O)(=O)N2CCCC2)c1 | . | . | ? | . | / | .
Cn1c(=O)c2c(n3ncnc13)NC(=O)CC2c1cccc(F)c1 (centres undefined) | . | . | . | . | / | .
Cc1ccsc1-c1ccnc(-n2cccc2)n1 | . | . | ? | . | . | 5µM
Cc1nc(NC(C)c2ccccc2)c2oc3ccccc3c2n1 (centres undefined) | . | . | 13µM | . | . | .
CCN1CCOC(=O)C1CC(=O)Nc1ccc(C)c(Cl)c1 (centres undefined) | . | .[11.4 µM] | . | ? | / | .
CC1(C)Cc2c(sc(NC(=O)c3ccccc3)c2C(=O)O)CO1 | . | . | ? | . | . | .
O=C(NCCn1cc(SCc2ccccc2Cl)c2ccccc21)c1cccs1 | . | .[11.4 µM] | 16µM | . | / | .
COc1ccc2ccc(O)c(CN(C)CC(=O)Nc3ccccc3C(F)(F)F)c2c1 | . | . | . | 8.9µM | . | .
CCOc1ccccc1NC(=O)c1nn(C)c2c1CSc1ccccc1-2 | . | . | 18µM | . | / | .

Source: PubChem BioAssay
